The values that follow come from PubChem BioAssay (Tox21).

Activity calls are given as the source filed them. Calls come from the whole dose curve; as a rule, active = well fitted inhibition curve with a large enough effect in the repeat runs (not every such curve was filed as active); inconclusive = weak or mixed curves; inactive = flat fitted curve, though single readings scatter.
% is set by controls: 0 for no effect and ±100 for the full control effect.

Thyrotropin-releasing hormone receptor (Homo sapiens), sequence (P34981 whole entry, looked up): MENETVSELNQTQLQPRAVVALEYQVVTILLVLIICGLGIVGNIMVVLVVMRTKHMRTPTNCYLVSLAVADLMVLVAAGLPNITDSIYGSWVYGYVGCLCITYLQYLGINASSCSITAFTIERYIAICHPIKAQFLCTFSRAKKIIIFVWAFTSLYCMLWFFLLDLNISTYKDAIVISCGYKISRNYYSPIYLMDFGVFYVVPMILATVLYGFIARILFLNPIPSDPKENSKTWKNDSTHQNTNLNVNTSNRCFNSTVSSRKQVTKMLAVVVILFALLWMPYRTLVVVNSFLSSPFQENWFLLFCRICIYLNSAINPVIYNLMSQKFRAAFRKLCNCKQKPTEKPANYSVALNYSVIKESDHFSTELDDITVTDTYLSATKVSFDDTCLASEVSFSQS

The assay has as its target Thyrotropin-releasing hormone receptor (Homo sapiens) (UniProt P34981). In words: qHTS assay to identify small molecule antagonists of the thyrotropin-releasing hormone receptor (TRHR) signaling pathway (AID 1346877). Particulars: TRHR-HEK293, TRH-induced calcium fluorescence, antagonist mode; series mostly up to 51.3 µM; activity, negative = inhibition: at the top concentration. The text has this:
National Center for Advancing Translational Sciences [NCATS]
NIH Chemical Genomics Center [NCGC]
U.S. Environmental Protection Agency [EPA]
National Institutes of Environmental Health Sciences [NIEHS]
National Toxicology Program [NTP]
U.S. Food and Drug Administration [FDA]
Thyrotropin-releasing hormone (TRH) receptor (TRHR) is a G-protein-coupled receptor which binds the tripeptide thyrotropin releasing hormone. TRHR is found in the brain and, when bound by TRH, acts (through phospholipase C) to increase intracellular inositol trisphosphate. It plays a crucial role in the anterior pituitary where it controls the synthesis and secretion of thyroid stimulating hormone and prolactin. The TRHR-Hek293 assay is a cell-based assay, and it has the potential to screen G protein-coupled receptors. A compound/drug can either activate (agonist) or suppress (antagonist) GPCRs that can be monitored by levels of intracellular calcium. In this assay, the Tox21 10K compound library was screened to identify potential TRHR antagonists.
Tox21 Assay Protocol Summary:
The TRHR-Hek293 cells were dispensed at 1500cells/4uL/well in 1536-well black-clear bottom plates using a Multidrop dispenser. After the assay plates were incubated at a 37 C/5% CO2 incubator for 18 hours, 4 uL of Dye-Loading Solution was added to each well. The plates were incubated at 37 C for 2 hours. For agonist mode, 23 nL of compounds dissolved in DMSO, positive controls or DMSO only was transferred to the assay plate by a pin tool. The fluorescence intensity in the plates was measured using FDSS 7000EX kinetic plate reader for 3 min at 1 sec intervals. For antagonist mode, 23 nL of compounds dissolved in DMSO, positive controls or DMSO only was transferred to the assay plate by a pin tool. After 5 min incubation at room temperature, 1 uL of TRH was added on the top of the cell/compound mixtures to achieve a final agonist concentration of 1 nM. The fluorescence intensity in the plates was measured using FDSS 7000EX kinetic plate reader for 3 min at 1 sec intervals. Each test compound was measured at 15 concentrations and in triplicates.
In general terms: Quantitative high-throughput screening tests each substance at several concentrations.
For the molecule `O=C(O)CNCC(=O)O`, the activity, negative = inhibition is -17.8% [at 4.65 µM] (inactive).
With `CN(C)CCOC(c1ccccc1)c1ccc(Br)cc1` (stereo not given), the “activity, negative = inhibition” value is -1.08% [at 23.6 µM] (inactive).
Turning to `COc1cc2nc(N(C)CCCNC(=O)C3CCCO3)nc(N)c2cc1OC` (stereo not given), the “activity, negative = inhibition” value was -9.5% [at 23.6 µM] (inactive).
In the case of `c1ccc(CNCCNCc2ccccc2)cc1`, the “activity, negative = inhibition” value was -0.327% [at 23.6 µM] (inactive).
For `C=C(C)C(=O)OCCOCC`, the “activity, negative = inhibition” value is -0.0216% (inactive).
The result for `CCCCCCCCCOS(=O)(=O)O` reads 1.13% (inactive).
As to `C=CC1CC2C=CC1C2` (stereo not given), the “activity, negative = inhibition” value was 0.452% (inactive).
With `C[N+]1(C)CCC(OC(=O)C(O)(c2ccccc2)C2CCCC2)C1` (stereo not given), the “activity, negative = inhibition” value was 3.55% [at 23.6 µM] (inactive).
For the molecule `c1ccc(C(O[C@H]2CCCN(CCc3ccc4c(c3)OCO4)C2)c2ccccc2)cc1`, the “activity, negative = inhibition” value was -3.37% [at 23.6 µM] (inactive).
Consider `O=C(O)c1ccco1`, for which the “activity, negative = inhibition” value was 0.404% (inactive).
For `Cc1ccc(N=Nc2c(O)c(C(=O)O)cc3ccccc23)c(S(=O)(=O)O)c1`, the “activity, negative = inhibition” value was -0.205% [at 23.6 µM] (inactive).
With `CCCC(=O)Nc1ccc(O)c(C(C)=O)c1`, the “activity, negative = inhibition” value was 0.342% [at 23.6 µM] (inactive).
In the case of `CC(=O)OC[C@H]1O[C@@H](n2ncc(=O)[nH]c2=O)[C@H](OC(C)=O)[C@@H]1OC(C)=O`, the “activity, negative = inhibition” value was 8.74% [at 23.6 µM] (inactive).
As to `CC(C)(CO)[N+](=O)[O-]`, the “activity, negative = inhibition” value was 2.52% (inactive).
In the case of `CC1(c2ccccc2)OC(C(=O)O)=CC1=O` (stereo not given), the “activity, negative = inhibition” value was 1.52% [at 23.6 µM] (inactive).
As for `CCCNCC(O)COc1ccccc1C(=O)CCc1ccccc1` (stereo not given), the “activity, negative = inhibition” value is -13.1% [at 23.6 µM] (inactive).
`CCCCCCCCCCCCCCOS(=O)(=O)O`: the “activity, negative = inhibition” value was -19.5% (inactive).
Take `C/C=C/C(=O)CC`: the activity, negative = inhibition was -0.562% [at 10.5 µM] (inactive).
Then `CC(C)(C)Cl`, with 0.26% (inactive); and `Nc1ccc(S(=O)(=O)Nc2ccccc2)cc1`, with -0.155% [at 23.6 µM] (inactive); and `CN(C)CCCN1c2ccccc2Sc2ccccc21`, with -3.73% [at 23.6 µM] (inactive).
For the molecule `CCCCCCCC/C=C\CCCCCCCC(=O)OCC`, the “activity, negative = inhibition” value was -0.707% (inactive).
On to `CCCCC(CC)CN1C(=O)C2C3C=CC(C3)C2C1=O` (stereo not given), for which the “activity, negative = inhibition” value is -4.7% (inactive).
`COc1cc(Cl)ccc1Oc1ccc(Cl)cc1Cl`: the “activity, negative = inhibition” value is -3.62% (inactive).
Regarding `CCC(C)O` (stereo not given), the “activity, negative = inhibition” value was 1.6% (inactive).
`CCCCC/C=C\C/C=C\CCCCCCCC(=O)NC(C)c1ccccc1` (stereo not given): the “activity, negative = inhibition” value is 2.67% [at 23.6 µM] (inactive).
The result for `Nc1c(CC(=O)O)cccc1C(=O)c1ccc(Br)cc1` reads -16.1% [at 23.6 µM] (inactive); that for `COc1ccc(C)cc1[N+](=O)[O-]`, 9.9% (inactive); that for `OC(C#CCN1CCCC1)(c1ccccc1)c1ccccc1`, 3.91% [at 23.6 µM] (inactive).
As for `NC(=O)C(c1ccccc1)(c1ccccc1)[C@@H]1CCN(CCc2ccc3c(c2)CCO3)C1`, the “activity, negative = inhibition” value is -4.32% [at 23.6 µM] (inactive).
Take `NCCCN1CCOCC1`: the “activity, negative = inhibition” value was -0.273% (inactive).
The result for `NC(N)=NCCC[C@H](N)C(=O)O` reads -3.14% [at 4.65 µM] (inactive); that for `CC(C)OC(=O)C(C)N(C(=O)c1ccccc1)c1ccc(F)c(Cl)c1` (stereo not given), -11.3% (inactive); that for `CCC(=O)O[C@]1(C(=O)CCl)[C@@H](C)C[C@H]2[C@@H]3CCC4=CC(=O)C=C[C@]4(C)[C@@]3(F)[C@@H](O)C[C@@]21C`, 1.4% [at 23.6 µM] (inactive).
For `CC(COCCO)OCCO` (stereo not given), the “activity, negative = inhibition” value was 2.85% (inactive).
Then `c1ccc(-c2ccccn2)nc1`, with 3.37% (inactive); and `CN(C)c1ccc(/C=C/c2ccc([N+](=O)[O-])cc2)cc1`, with -0.61% [at 4.65 µM] (inactive); and `CCn1cc(C(=O)O)c(=O)c2cnc(N3CCNCC3)nc21`, with -2.13% [at 23.6 µM] (inactive).
Take `COc1ccc2cccc(CCNC(C)=O)c2c1`: the “activity, negative = inhibition” value was -2.9% [at 23.6 µM] (inactive).
The result for `OCCNCc1ccccc1` reads -12% (inactive).
